Measured values: PubChem BioAssay AID2546 (National Center for Advancing Translational Sciences (NCATS), 2010)
Hit rate of the full screen: of about 310,000 compounds, about 11,000 (3.5%) were called active. Inconclusive results (about 8%) are left out. The entries come from a sample that favours actives as a whole. Entries that show only a call come without a potency. A number with no mark means an inactive call. Calls follow the shape of the dose curve; as a rule, active = well fitted inhibition curve with a large enough effect; inconclusive = small, poorly fitted or top-dose-only effect, or effect the other way; inactive = flat fitted curve, though single readings scatter.
Potency is read from the fitted curve at half-maximal effect.

Test: VP16 counterscreen qHTS for inhibitors of ROR gamma transcriptional activity;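 also: Gal4-VP16 expression switched on by copper sulfate through the metallothionein promoter; nearly all actives have a fitted effect of over 50% in size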
Conditions: Drosophila S2 Gal4-VP16 UAS-luciferase, luminescence, 20 h; series mostly up to 53.6 µM
For Cn1cc(/C=C/c2nc3ccccc3c(=O)n2-c2cccc([N+](=O)[O-])c2)c2ccccc21, the Potency was “inactive”.
In the case of Cc1ccc(S(=O)(=O)c2nnn3c2nc(N2CCN(c4ccccn4)CC2)c2ccccc23)cc1, the Potency is reported as “inactive”.
With CCn1ccnc1CNC(=O)CC1C(=O)NCCN1CCCc1ccccc1 (stereo not drawn) the Potency was “inactive”.
For CCc1ccc(CNC(=O)C2CCCN(c3nc4ccccc4o3)C2)cc1 (stereo not drawn), the Potency was “inactive”.
With CSC(=S)N/N=C/c1c[nH]c2ccccc12 the Potency was 0.891 µM (active).
With CCc1ccc2c(c1)C1(NN=C(c3ccccc3)S1)C(=O)N2 (stereo not drawn) the Potency was 6.31 µM (active).
In the case of Cn1c(=O)c2c(nc(OCc3cccnc3)n2Cc2ccccc2)n(C)c1=O, the Potency is reported as “inactive”.
In the case of COc1cccc(NC(=O)c2ccccc2N(Cc2ccccc2)S(C)(=O)=O)c1, the Potency is reported as “inactive”.
In the case of CCC(C)c1ccccc1NC(=O)CN(C)CC(=O)Nc1ccccc1SC (stereo not drawn), the Potency is reported as “inactive”.
In the case of C/C(=C\C(=O)c1ccc(Br)cc1)N1CCCCC1, the Potency is reported as “inactive”.
For O=C1CSC(c2ccccc2)N1c1nc(-c2ccc(Cl)cc2Cl)cs1 (stereo not drawn), the Potency was “inactive”.
For CN(Cc1cccnc1)C(=O)c1cc(COc2ccc3ncccc3c2)on1, the Potency was 2.82 µM (active).
In the case of CCOc1cc(/C=C(/C#N)c2ccc(Cl)cc2)cc(Cl)c1OCC(=O)O, the Potency is reported as 0.794 µM (active).
In the case of COc1cc(NS(=O)(=O)c2ccc(N=Cc3c(C)[nH]n(-c4ccccc4)c3=O)cc2)nc(OC)n1, the Potency is reported as “inactive”.
In the case of COc1ccc(-c2oc3ncnc(NCCCO)c3c2-c2ccc(OC)cc2)cc1, the Potency is reported as “inactive”.
With Cc1cccn2cc(-c3cccc(S(=O)(=O)N4CCCCC4)c3)nc12 the Potency was “inactive”.
With Cc1cccnc1CCNC(=O)C1CCC(=O)N(Cc2cccc(F)c2)C1 (stereo not drawn) the Potency was “inactive”.
For O=c1oc(-c2ccco2)nc2sc3c(c12)CCCCC3, the Potency was “inactive”.
In the case of CCC1=Nc2cc(C(=O)NCCN3CCCC3)ccc2Sc2ccc(C)cc21, the Potency is reported as “inactive”.
For CCN1CCN(c2ccc(NC(=O)c3cnccn3)cc2)CC1, the Potency was “inactive”.
For Cc1ccccc1-c1n[nH]c(=S)n1C, the Potency was 7.94 µM (active).
For CCn1c(NCCc2ccc(OC)c(OC)c2)nc2c1c(=O)n(C)c(=O)n2C, the Potency was “inactive”.
In the case of O=C(O)CCn1c(Cc2ccccc2)nc2ccccc21, the Potency is reported as “inactive”.
For COc1ccc(CCNC(=O)C2CCCN(S(=O)(=O)c3ccc(OC)cc3)C2)cc1 (stereo not drawn), the Potency was “inactive”.
For Cc1ccc(OC(=O)c2cc3ccccc3o2)cc1, the Potency was “inactive”.
In the case of COc1ccc(CC(=O)Nc2nc(-c3ccc(F)c(F)c3)cs2)cc1OC, the Potency is reported as 15.8 µM (active).
With O=C(CCl)NNc1cccc(Cl)n1 the Potency was “inactive”.
For CCOC(=O)C1(Cc2ccccc2C)CCCN(C(=O)CN2C(=O)CSC2=O)C1 (stereo not drawn), the Potency was “inactive”.
In the case of N#Cc1ccccc1S(=O)(=O)N1CCN(C(=O)c2cc(-c3ccccc3)nn2-c2ccccc2)CC1, the Potency is reported as “inactive”.
In the case of CCN(CC(=O)NCCCN1CCOCC1)S(=O)(=O)c1cc(Cl)ccc1Cl, the Potency is reported as “inactive”.
With S=c1[nH]nc(-c2cccs2)n1/N=C/c1cccs1 the Potency was “inactive”.
With CCNc1ncc2ncc(=O)n(Cc3cccc(OC)c3)c2n1 the Potency was 11.2 µM (active).
For O=C(O)CCC(=O)Nc1ccc(OCC2CCCO2)cc1 (stereo not drawn), the Potency was “inactive”.
For CCOc1ccc(CN(C)C(=O)c2ccc(=O)[nH]c2)cc1, the Potency was “inactive”.
For O=C(Nc1ccncc1)Nc1ccc(F)cc1, the Potency was “inactive”.
In the case of c1ccc2[nH]c(-c3nc4ccccc4[nH]3)nc2c1, the Potency is reported as 10 µM (active).
For CN(C)S(=O)(=O)c1cccc(NC(=O)COC(=O)c2cc(=O)[nH]c(=O)[nH]2)c1, the Potency was “inactive”.
For C#CC(CCN1CCCCC1)(OC)c1ccccc1 (stereo not drawn), the Potency was “inactive”.
In the case of CCC(C)C(=O)Nc1ccccc1N1CCN(c2ccc(F)cc2)CC1 (stereo not drawn), the Potency is reported as “inactive”.
In the case of CN(C)c1ccc(/C=C2\NC(=S)N(Cc3ccccc3)C2=O)cc1, the Potency is reported as 11.2 µM (active).
With O=C(c1ccco1)N1CCN(C(=O)c2cc(-c3ccccc3F)no2)CC1 the Potency was “inactive”.
For Cc1ccccc1CCNC(=O)C1CCC(=O)N(Cc2ccc(Cl)cc2)C1 (stereo not drawn), the Potency was “inactive”.
For O=C(O)c1cccc(NC(=S)N/N=C/c2c[nH]c3ccccc23)c1, the Potency was “inactive”.
With O=[N+]([O-])c1ccccc1N/N=C1\CCc2ccccc21 the Potency was “inactive”.
With S=C(NCc1ccc(Cl)cc1)NC1CCCCC1 the Potency was 7.94 µM (active).
In the case of O=C(CC1C(=O)NCCN1C(=O)c1ccc([N+](=O)[O-])cc1)Nc1cccc(Cl)c1 (stereo not drawn), the Potency is reported as “inactive”.
In the case of CC(=O)Nc1cccc(C(=O)OCN2C(=O)c3ccccc3C2=O)c1, the Potency is reported as “inactive”.
For Cc1ccc(NC(=O)CSCC(=O)NC2CCCCC2)cc1, the Potency was “inactive”.
In the case of COc1cc(-n2c(C)nc3cc(C(=O)NCc4ccco4)ccc32)cc(OC)c1OC, the Potency is reported as “inactive”.
In the case of COc1ccc(C/C(N)=N/OC(=O)c2ccco2)cc1OC, the Potency is reported as “inactive”.
In the case of COc1ccc(C(C(=O)NC2CCCC2)N(CCCO)C(=O)Cn2nnc(-c3ccc(C)o3)n2)cc1 (stereo not drawn), the Potency is reported as “inactive”.
In the case of O=C(Nc1cc2ccccc2oc1=O)C1CCCCC1, the Potency is reported as “inactive”.
In the case of COc1ccc(C(=O)NC(C)CCc2ccccc2)c(OC)c1 (stereo not drawn), the Potency is reported as “inactive”.
O=C(NNC(=S)NC1CCCCC1)c1ccccc1Cl showed an activity, negative = inhibition of -4.51% [at 10 µM].
For COc1cc(SC)ccc1C(=O)N(Cc1ccccc1)c1ccccc1, the Potency was “inactive”.
In the case of NS(=O)(=O)c1ccc(CCNC(=S)Nc2ccc(S(N)(=O)=O)cc2)cc1, the Potency is reported as “inactive”.
For O=C(Nc1cccc([N+](=O)[O-])c1)Nc1ccc(Cl)cn1, the Potency was “inactive”.
In the case of O=C(Nc1ccc2c(c1)nc1n2CCCCC1)c1cc(S(=O)(=O)N2CCOCC2)ccc1Cl, the Potency is reported as 12.6 µM (active).
With O=C(O)c1cccc(NC(=O)c2cc(-c3cccc(Cl)c3)nc3ccccc23)c1 the Potency was “inactive”.
For C=CCn1c(C)cc(C2=NNC(=NCC)SC2)c1C, the Potency was 1 µM (active).
For CC(C)CC(O)C1CCN(C(=O)CCc2nnc(-c3ccc4c(c3)OCO4)o2)CC1 (stereo not drawn), the Potency was “inactive”.
For COc1cc(CNCc2ccc3c(c2)OCO3)c([N+](=O)[O-])cc1OC, the Potency was “inactive”.
For CN1CCN(CCCNC(=O)c2ccc(/C=C3\Oc4ccccc4N(Cc4ccc(Cl)cc4)C3=O)cc2)CC1, the Potency was 11.2 µM (active).
With COc1ccc(CCn2c(-c3ccco3)nc3nc4ccccc4nc32)cc1OC the Potency was “inactive”.
With COc1cc(/C=N\NC(=O)C2C(=O)NCC2c2ccccc2)cc(OC)c1O (stereo not drawn) the Potency was “inactive”.
In the case of Oc1ccc(N=Nc2nccs2)c(O)c1, the Potency is reported as “inactive”.
For O=C(Nc1ccc(Br)cc1)c1cc(S(=O)(=O)Nc2ccccn2)ccc1Cl, the Potency was “inactive”.
In the case of O=C(CSc1nc(-c2ccccc2)cs1)Nc1cccc([N+](=O)[O-])c1, the Potency is reported as “inactive”.
